# In PubChem BioAssay:
# Activity calls are given as the source filed them.
# Legend:
# Albumin (Bos taurus) = Albumin (Bos taurus) (UniProt P02769); test: bovine serum albumin binders on microarray, profiling panel, artefact control for SMM control protein annotation, biochemical, small-molecule microarray, Alexa647 label, 635/667 nm fluorescence (AID 1118); settings: BSA-A647 binding, fluorescence 635 nm, higher = more signal;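 further: score merges 667 nm emission intensity and signal-to-noise per printed compound spot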
# Chain of Albumin (Bos taurus) (P02769 whole entry, looked up): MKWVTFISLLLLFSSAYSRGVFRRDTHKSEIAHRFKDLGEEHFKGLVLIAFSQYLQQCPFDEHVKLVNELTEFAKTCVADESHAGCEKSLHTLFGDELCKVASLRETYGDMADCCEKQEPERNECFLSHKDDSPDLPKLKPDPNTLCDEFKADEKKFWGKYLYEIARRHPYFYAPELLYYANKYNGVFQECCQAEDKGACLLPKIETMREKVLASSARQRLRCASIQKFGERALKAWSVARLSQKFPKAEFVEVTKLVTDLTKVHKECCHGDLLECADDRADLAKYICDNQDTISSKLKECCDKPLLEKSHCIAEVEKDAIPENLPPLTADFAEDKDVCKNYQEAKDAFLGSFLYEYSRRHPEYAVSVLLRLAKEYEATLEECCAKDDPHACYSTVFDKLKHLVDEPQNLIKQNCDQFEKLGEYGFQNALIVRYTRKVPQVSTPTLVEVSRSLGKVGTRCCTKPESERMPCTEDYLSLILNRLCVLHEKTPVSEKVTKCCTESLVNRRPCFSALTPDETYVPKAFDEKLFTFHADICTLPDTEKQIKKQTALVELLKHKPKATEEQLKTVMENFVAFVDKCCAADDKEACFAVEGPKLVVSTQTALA
# [1] = small-molecule microarray binders of probe aXIP, primary screen, biochemical, NeuroSMM set, 635/667 nm fluorescence (AID 1119); settings: higher = more signal, called active from +8 up or from −8 down;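 further: probe is the protein aXip251-270 applied at 1 µg/mL to compound-printed slides; binding of probe to printed compounds measured as 667 nm fluorescence plus signal to noise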
# [2] = small-molecule binders of probe aNOTCH3, primary screen, biochemical, small-molecule microarray, 635/667 nm fluorescence (AID 1120); settings: higher = more signal;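 further: probe is a biotin-tagged antibody raised against NOTCH3 rather than NOTCH3 protein; score merges spot fluorescence near 667 nm with spot signal to noise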
# [3] = small-molecule binders of probe aNOTCH2, primary screen, biochemical, small-molecule microarray, 635/667 nm fluorescence (AID 1121); settings: higher = more signal;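 further: score merges feature fluorescence read at 667 nm with its signal to noise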
# [4] = molecular target: Carbonic anhydrase 2 (Homo sapiens) (UniProt P00918); test: CAII small-molecule binders, profiling panel, biochemical, small-molecule microarray, Alexa647-labelled CAII (AID 1122); settings: CAII-A647 binding fluorescence, higher = more signal
# [5] = COS7 lysate on small-molecule microarray, probe aHis, 635 nm (AID 1123); settings: COS7 cell lysate, fluorescence, higher = more signal;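 further: z-score combines 667nm fluorescence intensity with signal-to-noise per printed compound spot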
# [6] = compound binding in COS7 lysate, probe aLAP1, primary screen, cell lysate, small-molecule microarray (AID 1124); settings: probe aLAP1, fluorescence, higher = more signal;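 further: lysate comes from COS7 cells expressing LAP1 and is applied at 0.3 µg/mL; score merges spot fluorescence near 667 nm with signal-to-noise over triplicate slides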
# Sam68 (KHDRBS1) = test: Sam68 small-molecule binders, primary screen, biochemical, small-molecule microarray, 635 nm fluorescence (AID 1125); settings: small-molecule microarray binding, higher = more signal;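 further: score merges 667 nm channel intensity with signal to noise over triplicate slides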
# [7] = test system: Chordin-like protein 2 (CHRDL2); test: CHRDL2 small-molecule binders, primary screen, biochemical, small-molecule microarray, 635 nm fluorescence (AID 1126); settings: small-molecule microarray binding, fluorescence 635 nm; higher = more signal;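 further: printed compound slides probed with Chrdl2 protein at 4 µg/mL for 1 h at 4 C; score merges 667 nm emission intensity with signal to noise over three replicate slides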
# [8] = molecular target: Concanavalin-A (Canavalia ensiformis) (UniProt P02866); test: ConA small-molecule binders, primary screen, artefact control for SMM control protein annotation, biochemical, small-molecule microarray, Alexa647 label, 635 nm (AID 1127); settings: ConA-A647 binding fluorescence, higher = more signal;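 further: z combines 667 nm emission intensity with signal-to-noise across three replicate slides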
# Chain of Concanavalin-A (Canavalia ensiformis) (P02866 whole entry, looked up): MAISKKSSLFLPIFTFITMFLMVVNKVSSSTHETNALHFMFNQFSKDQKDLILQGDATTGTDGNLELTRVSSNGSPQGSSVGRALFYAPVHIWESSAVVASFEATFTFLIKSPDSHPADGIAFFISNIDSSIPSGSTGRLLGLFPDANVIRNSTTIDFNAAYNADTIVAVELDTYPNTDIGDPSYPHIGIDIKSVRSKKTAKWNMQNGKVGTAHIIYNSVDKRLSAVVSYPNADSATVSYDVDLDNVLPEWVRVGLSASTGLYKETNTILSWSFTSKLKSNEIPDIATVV
Structure (SMILES),composite z-score (Albumin (Bos taurus)),composite Z-score [1],composite z-score [2],composite z-score [3],composite z-score [4],composite z-score [5],composite z-score [6],composite z-score (Sam68 (KHDRBS1)),composite z-score [7],composite z-score [8]
COc1ccc(NN2C(C(O)c3ccc(N(C)C)cc3)C=CC3C(=O)N(C4CCCCC4)C(=O)C32)cc1 (stereo not given),0.906,-0.247 (inactive),0.391,0.0992,0.689,2.13,0.414,1.31,0.212,1.16
O=C1NC(=O)C2C1C=CC(C(O)C=Cc1ccc([N+](=O)[O-])cc1)N2Nc1ccc(Cl)cc1Cl (stereo not given),0.89,0.541 (inactive),0.405,0.39,0.76,2.07,1.01,0.756,0.397,0.76
CN(C)CCCC[C@@H]1NC(=O)[C@H]2C[C@@H](C(=O)NCCCCCN)[C@@H](c3cccc(OCCO)c3)N2C1=O,0.878,0.522 (inactive),0.313,0.41,0.746,1.75,1.12,1.19,0.402,1.12
COc1ccc([Si](C)(C)[C@H]2[C@H](CC(=O)N3CCC[C@H]3CO)O[C@@]3(C(=O)N(Cc4cccc(N5CCOC5=O)c4)c4ccccc43)[C@@H]2C)cc1,-0.185,-0.0054 (inactive),-0.095,-0.151,0.334,0.626,0.218,1.26,1.36,0.996
COc1ccccc1CN1C(=O)c2ccccc2[C@@]2(Cc3ccccc3N(CCCN(C)C)C2=O)[C@@H]1c1ccc(CO)cc1,-0.909,0.027 (inactive),-0.0797,0.0687,-0.271,0.5,-0.0231,-0.204,1.27,0.417
OCCCC1=CC(C2CC2)N(Cc2cccc(OC(F)(F)F)c2)CC1 (stereo not given),0.485,0.438 (inactive),-0.284,-0.177,0.783,0.421,0.833,-0.441,-0.106,-0.807
O[C@@H](Cc1ccccc1)[C@@H](/C=C/C1CC1)NCc1cccc(Cl)c1,-0.0308,-0.515 (inactive),-0.272,-0.146,-0.397,-0.266,-0.273,-0.53,-1.11,-0.509
C[N+](C)(C)CCCCCCNC(=O)[C@H]1C[C@H]2C(=O)N[C@@H](Cc3ccccc3)C(=O)N2[C@H]1c1cccc(OCCO)c1,-0.174,0.35 (inactive),-0.1,-0.107,0.638,2.1,0.319,0.699,1.01,0.996
COc1cc2c(cc1O)C=[N+](Cc1cc3c(cc1Br)OCO3)CC2,-0.71,-0.402 (inactive),-0.185,-0.126,0.844,0.0478,0.27,-0.54,-0.139,-1.27
C=CCNC(=O)[C@H]1[C@@H]2C(=O)O[C@@H](c3ccccc3)[C@@H](c3ccccc3)N2[C@@H](c2ccc(OCCO)cc2)[C@]12C(=O)Nc1ccc(C#CCC(C(=O)OC)C(=O)OC)cc12,0.629,0.612 (inactive),0.116,0.0022,0.328,1.92,0.979,1.3,1.24,1.12
[N-]=[N+]=Nc1ccccc1C[C@@]1(C(=O)N2CCCCC2)N=C(c2ccc(OCCCO)cc2)O[C@@H]1c1ccccc1,0.782,0.219 (inactive),0.107,0.111,0.398,2.37,0.677,1.22,-0.687,1.12
COc1ccccc1CN1C(=O)c2ccccc2[C@@H](C(=O)NCc2ccccc2)[C@@H]1c1ccc(CO)cc1,0.431,-0.549 (inactive),-0.293,-0.0984,0.544,1.15,1.54,1.09,-0.353,0.305
CCCCN1CC=CC23O[C@@H]4/C=C\CCCOC(=O)C4[C@H]2C(=O)N(CCCCCO)[C@@H]3C1=O (stereo not given in full),-1.09,0.414 (inactive),-0.326,-0.192,0.754,-0.494,0.85,-1.12,-0.722,-1.22
COc1ccc(CCNC(=O)[C@@]2(c3ccc([N+](=O)[O-])cc3)CC(=O)N(CC34CC5CC(CC(C5)C3)C4)[C@@H]2c2ccc(CO)cc2I)cc1,-0.367,-0.355 (inactive),-0.332,-0.214,0.0976,2.27,0.283,0.925,0.394,0.834
CO[C@H]1O[C@H](CO)[C@@H](OC(=O)Nc2ccc(Br)cc2)[C@@H]2OC(=O)[C@H](Cc3cccc(Br)c3)C/C=C/C[C@@H](Cc3cccc(Br)c3)C(=O)O[C@@H]12,0.0911,0.106 (inactive),-0.0622,-0.129,0.275,0.112,-0.0838,-0.975,0.0113,0.365
C=CCC(OC(C)=O)[C@@H]1[C@@H](N(Cc2ccc(-c3cccc(C(F)(F)F)c3)o2)C(=O)c2cccc3ccccc23)c2cc(OCCCO)ccc2N1C(=O)Cc1ccc2ccccc2c1 (stereo not given in full),0.426,0.111 (inactive),-0.0465,-0.102,0.0886,0.58,-0.0395,0.153,0.421,-0.146
CO[C@H]1O[C@H](CO)[C@@H](OC(=O)Nc2ccccc2-c2ccccc2)[C@H](OC(=O)Nc2ccccc2-c2ccccc2)[C@@H]1OC(=O)Nc1ccccc1-c1ccccc1,0.926,0.523 (inactive),0.0904,-0.0513,0.374,2.18,0.75,1.29,0.332,1.17
CN1C(=O)C2C=CC(C(O)c3ccc(F)cc3)N(N(c3ccccc3)c3ccccc3)C2C1=O (stereo not given),0.698,2.43 (inactive),0.206,0.0264,0.506,2.82,0.0833,-0.0714,-0.69,0.324
CCCCN1CC=CC23O[C@@H]4/C=C\CCCOC(=O)C4[C@H]2C(=O)N(CCCO)[C@@H]3C1=O (stereo not given in full),-0.314,0.949 (inactive),-0.229,-0.18,0.939,1.28,1.82,-0.158,-0.824,-1.4
NC(=O)N1C(=O)C2C(C1=O)C1C=C(CCCO)C2C(C2CC2)N1Cc1cc2c(cc1Br)OCO2 (stereo not given),0.277,0.0861 (inactive),0.0242,-0.112,0.877,0.872,-0.0694,-0.989,-0.667,-0.0295
COc1ccc([Si](C)(C)[C@@H]2[C@@H](CC(=O)N3Cc4ccccc4C[C@H]3CO)O[C@]3(C(=O)N(Cc4cccc(N5CCC5=O)c4)c4ccccc43)[C@H]2C)cc1,-0.147,0.3 (inactive),0.16,-0.117,0.283,1.15,0.0905,1.22,0.711,0.961
O=C1O[C@@H](c2ccccc2)[C@@H](c2ccccc2)N2[C@@H](c3ccccc3OCCO)[C@]3(C(=O)Nc4ccccc43)[C@@H](C(=O)O)[C@H]12,0.858,-0.0247 (inactive),-0.254,-0.0657,0.441,1.78,0.369,1.12,-0.165,1.13
O=C1[C@@]23C=C(Br)[C@H](C[C@@H]2COC3)[C@]12CO2,-0.742,-0.222 (inactive),-0.0187,-0.0176,-0.762,0.638,-0.447,-2.61,-0.323,-1.79
COCC(=C=CC[C@H](O)c1cccc(OCCO)c1)CCO,0.663,-0.0662 (inactive),-0.0311,-0.166,0.462,1.44,-0.0637,0.431,0.247,-0.042
CC(C)C(=C=CC[C@H](O)c1ccc(CO)o1)CCO,0.906,0.304 (inactive),-0.111,-0.148,0.756,0.514,0.792,0.856,0.0622,0.828
O=C1OCCC=C[C@H]2OC34C=CCN(c5ccc(Cl)cc5)C(=O)[C@H]3N(CCCO)C(=O)[C@@H]4C12 (stereo not given in full),-0.989,-0.118 (inactive),-0.237,-0.186,0.268,-0.714,0.27,-1.21,-0.406,-0.295
COC(=O)C[C@H]1O[C@@H](CCc2ccccc2)[C@@H](C)[C@@H]1[Si](C)(C)c1ccc(OC)cc1,-0.932,0.611 (inactive),-0.268,-0.154,-0.394,-0.308,0.314,-1.1,0.323,-0.615
COCC(=C=CC[C@H](O)c1cccc(OCCO)c1)C[C@H](O)c1cc(Cl)cc(Cl)c1O,0.187,-0.103 (inactive),-0.0343,-0.0083,0.383,1.77,0.328,1.3,0.695,0.337
